Results: PubChem BioAssay AID1159580 (chemical genetic matrix, 2015)
Several values for one entry are separate records, joined by “and”; a condition that tells them apart may be missing. Identical values can stand only once. About 2,000 (36%) of roughly 5,500 compounds were called active. Not shown: some 18% with an inconclusive outcome. Cut-off read from the data, not from the text of the source: active = normalized growth mostly below about 0.91 (no sharp cut-off); inconclusive = no clear call, values can overlap the other calls; inactive = mostly above about 0.92. The list shows a part of the results.

Test: chemical genetic growth profiling, strain panel (AID 1159580);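 note: tested at 20 µM; growth read once vehicle control cultures reached saturation at 30 °C; 1 = growth at the plate median or of vehicle wells; lower values mean less growth of the strain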
Conditions: S. cerevisiae deletion strains, growth OD

Measured: normalized growth

Oc1ccc(/C=C/c2cc(O)cc(O)c2)cc1
inactive: locus YAL013W, strain DEP1, stronger effect = lower value 0.972 and 1.02 | locus YAL021C, strain ccr4, stronger effect = lower value 0.995 | locus YAL026C, strain drs2, stronger effect = lower value 0.978 | locus YAL030W, strain snc1, stronger effect = lower value 0.99 | locus YAL040C, strain CLN3, stronger effect = lower value 0.987 | locus YBL061C, strain skt5, stronger effect = lower value 0.992 | locus YBR009C, strain hhf1, stronger effect = lower value 0.968 | locus YBR021W, strain FUR4, stronger effect = lower value 0.961 | locus YBR023C, strain chs3, stronger effect = lower value 0.99 | locus YBR171W, strain sec66, stronger effect = lower value 1.01 | locus YBR229C, strain ROT2, stronger effect = lower value 1.02 | locus YBR231C, strain swc5, stronger effect = lower value 0.988 | locus YBR279W, strain paf1, stronger effect = lower value 0.988 | locus YCL011C, strain gbp2, stronger effect = lower value 0.996 | locus YCL016C, strain dcc1, stronger effect = lower value 0.99 | locus YCL029C, strain bik1, stronger effect = lower value 0.929 | locus YCL061C, strain MRC1 (second series), stronger effect = lower value 0.987 | locus YCL061C, strain MRC1, stronger effect = lower value 0.99 | locus YCL069W, strain vba3, stronger effect = lower value 1.01 | locus YCR088W, strain abp1, stronger effect = lower value 1 | locus YDL005C, strain med2, stronger effect = lower value 0.999 | locus YDL035C, strain GPR1, stronger effect = lower value 0.939 | locus YDL040C, strain nat1, stronger effect = lower value 0.982 | locus YDL074C, strain BRE1, stronger effect = lower value 0.867 | locus YDL101C, strain DUN1, stronger effect = lower value 0.999 | locus YDL134C, strain PPH21, stronger effect = lower value 0.982 | locus YDL185W, strain tfp1, stronger effect = lower value 0.939 | locus YDR001C, strain nth1, stronger effect = lower value 0.999 | locus YDR069C, strain doa4, stronger effect = lower value 0.988 | locus YDR150W, strain NUM1, stronger effect = lower value 0.985 | locus YDR159W, strain sac3, stronger effect = lower value 0.954 | locus YDR162C, strain NBP2, stronger effect = lower value 0.948 | locus YDR297W, strain sur2, stronger effect = lower value 0.977 | locus YDR318W, strain mcm21, stronger effect = lower value 0.983 | locus YDR334W, strain swr1, stronger effect = lower value 0.997 | locus YDR335W, strain msn5, stronger effect = lower value 1.01 | locus YDR363W, strain ESC2, stronger effect = lower value 1.01 | locus YDR388W, stronger effect = lower value 0.962 | locus YDR392W, strain spt3, stronger effect = lower value 0.842 | locus YEL003W, strain gim4, stronger effect = lower value 0.992 | locus YEL037C, strain rad23, stronger effect = lower value 1.01 | locus YEL061C, strain CIN8 (second series), stronger effect = lower value 1.01 | locus YEL061C, strain CIN8, stronger effect = lower value 0.986 | locus YER002W, strain NOP16, stronger effect = lower value 0.98 | locus YER015W, strain faa2, stronger effect = lower value 0.986 | locus YER016W, strain bim1, stronger effect = lower value 0.994 | locus YER110C, stronger effect = lower value 0.98 | locus YER111C, strain swi4, stronger effect = lower value 1.01 | locus YER155C, strain BEM2 (second series), stronger effect = lower value 0.986 | locus YER155C, strain BEM2, stronger effect = lower value 1.02 | locus YER167W, strain BCK2, stronger effect = lower value 1.01 | locus YFR010W, strain ubp6, stronger effect = lower value 0.984 | locus YGL167C, strain pmr1, stronger effect = lower value 0.978 | locus YGL173C, strain kem1, stronger effect = lower value 0.994 | locus YGL227W, strain vid30, stronger effect = lower value 0.991 | locus YGL240W, strain doc1, stronger effect = lower value 1 | locus YGL248W, strain PDE1, stronger effect = lower value 0.965 | locus YGL253W, strain hxk2, stronger effect = lower value 0.968 | locus YGR078C, strain PAC10, stronger effect = lower value 0.959 | locus YGR135W, strain pre9, stronger effect = lower value 0.936 | locus YGR252W, strain gcn5, stronger effect = lower value 0.853 | locus YHR013C, strain ard1, stronger effect = lower value 1.04 | locus YHR027C, strain rpn1, stronger effect = lower value 0.989 | locus YHR079C, strain IRE1 (second series), stronger effect = lower value 0.981 | locus YHR079C, strain IRE1, stronger effect = lower value 0.978 | locus YHR094C, strain hxt1, stronger effect = lower value 0.981 | locus YHR129C, strain ARP1, stronger effect = lower value 0.972 | locus YHR142W, strain chs7, stronger effect = lower value 0.987 | locus YHR200W, strain rpn10, stronger effect = lower value 0.93 | locus YIL066C, strain RNR3, stronger effect = lower value 0.987 | locus YIL073C, strain SPO22, stronger effect = lower value 0.896 | locus YIL125W, strain kgd1, stronger effect = lower value 0.952 | locus YIR030C, strain dcg1, stronger effect = lower value 0.964 | locus YJL092W, strain hpr5, stronger effect = lower value 0.995 | locus YJL095W, strain BCK1 (second series), stronger effect = lower value 0.987 | locus YJL115W, strain asf1, stronger effect = lower value 1 | locus YJL129C, strain trk1, stronger effect = lower value 0.903 | locus YJL134W, strain LCB3, stronger effect = lower value 1.01 | locus YJL154C, strain vps35, stronger effect = lower value 1 | locus YJL164C, strain tpk1, stronger effect = lower value 1.01 | locus YJL166W, strain qcr8, stronger effect = lower value 0.998 | locus YJL168C, strain set2, stronger effect = lower value 0.973 | locus YJL187C, strain SWE1 (second series), stronger effect = lower value 0.934 | locus YJL187C, strain SWE1, stronger effect = lower value 0.986 | locus YJR043C, strain POL32, stronger effect = lower value 0.946 | locus YJR066W, strain TOR1, stronger effect = lower value 0.939 | locus YJR075W, strain HOC1, stronger effect = lower value 0.986 and 1.01 | locus YKL068W, stronger effect = lower value 0.977 | locus YKL085W, strain MDH1 (second series), stronger effect = lower value 0.982 | locus YKL085W, strain MDH1, stronger effect = lower value 0.982 | locus YKL160W, strain elf1, stronger effect = lower value 1 | locus YKL190W, strain CNB1, stronger effect = lower value 0.992 | locus YKR026C, strain gcn3, stronger effect = lower value 0.991 | locus YKR091W, strain srl3, stronger effect = lower value 0.995 | locus YLL001W, strain dnm1, stronger effect = lower value 1.01 | locus YLL026W, stronger effect = lower value 0.99 | locus YLL041C, strain sdh2, stronger effect = lower value 0.991 | locus YLR027C, strain aat2, stronger effect = lower value 0.994 | locus YLR039C, strain RIC1, stronger effect = lower value 0.87 | locus YLR058C, strain SHM2, stronger effect = lower value 0.972 | locus YLR102C, strain apc9, stronger effect = lower value 0.997 | locus YLR113W, strain HOG1, stronger effect = lower value 1.04 | locus YLR221C, strain rsa3, stronger effect = lower value 0.972 | locus YLR258W, strain gsy2, stronger effect = lower value 0.986 | locus YLR262C, strain YPT6, stronger effect = lower value 0.877 | locus YLR268W, strain sec22, stronger effect = lower value 0.894 | locus YLR320W, strain mms22, stronger effect = lower value 0.971 | locus YLR330W, strain CHS5, stronger effect = lower value 0.998 | locus YLR342W, strain FKS1 (second series), stronger effect = lower value 0.946 | locus YLR342W, strain FKS1, stronger effect = lower value 0.993 | locus YLR357W, strain rsc2, stronger effect = lower value 0.976 | locus YLR370C, strain arc18, stronger effect = lower value 1.01 | locus YLR384C, strain iki3, stronger effect = lower value 0.996 | locus YML016C, strain PPZ1, stronger effect = lower value 0.993 | locus YML032C, strain rad52, stronger effect = lower value 0.938 | locus YML120C, strain ndi1, stronger effect = lower value 0.956 | locus YML124C, strain tub3, stronger effect = lower value 0.993 | locus YMR058W, strain fet3, stronger effect = lower value 0.975 | locus YMR078C, strain ctf18, stronger effect = lower value 0.96 | locus YMR125W, strain sto1, stronger effect = lower value 0.999 | locus YMR129W, stronger effect = lower value 0.996 | locus YMR205C, strain PFK2, stronger effect = lower value 0.976 | locus YMR223W, strain ubp8, stronger effect = lower value 0.923 | locus YMR231W, strain pep5, stronger effect = lower value 1 | locus YMR263W, strain SAP30, stronger effect = lower value 0.997 | locus YNL067W, strain RPL9B, stronger effect = lower value 0.979 | locus YNL071W, strain lat1, stronger effect = lower value 0.988 | locus YNL175C, strain NOP13, stronger effect = lower value 0.958 | locus YNL183C, strain NPR1, stronger effect = lower value 0.962 | locus YNL197C, strain WHI3, stronger effect = lower value 0.966 | locus YNL209W, strain ssb2, stronger effect = lower value 0.979 | locus YNL224C, strain SQS1, stronger effect = lower value 0.974 | locus YNL233W, strain BNI4, stronger effect = lower value 0.924 | locus YNL248C, strain rpa49, stronger effect = lower value 0.983 | locus YNL250W, strain rad50, stronger effect = lower value 0.971 | locus YNL271C, strain bni1, stronger effect = lower value 0.951 | locus YNL298W, strain CLA4, stronger effect = lower value 0.92 | locus YNL307C, strain MCK1, stronger effect = lower value 0.99 | locus YNL322C, strain KRE1 (second series), stronger effect = lower value 0.998 | locus YNR049C, strain mso1, stronger effect = lower value 1.01 | locus YOL012C, strain htz1 0.774 | locus YOR001W, strain rrp6, stronger effect = lower value 0.985 | locus YOR061W, strain CKA2, stronger effect = lower value 0.995 | locus YOR069W, strain VPS5, stronger effect = lower value 0.998 | locus YOR070C, strain gyp1, stronger effect = lower value 0.986 | locus YOR080W, strain dia2, stronger effect = lower value 0.994 | locus YOR083W, strain WHI5 (second series), stronger effect = lower value 0.98 | locus YOR083W, strain WHI5, stronger effect = lower value 0.965 | locus YOR106W, strain vam3, stronger effect = lower value 0.982 | locus YOR136W, strain idh2, stronger effect = lower value 0.965 | locus YOR144C, strain elg1, stronger effect = lower value 0.963 | locus YOR231W, strain MKK1, stronger effect = lower value 0.98 | locus YOR265W, strain rbl2, stronger effect = lower value 0.985 | locus YOR270C, strain vph1, stronger effect = lower value 0.963 | locus YOR290C, strain snf2, stronger effect = lower value 0.95 | locus YOR316C, strain cot1, stronger effect = lower value 0.982 | locus YPL051W, strain arl3, stronger effect = lower value 0.983 | locus YPL055C, strain LGE1, stronger effect = lower value 0.894 | locus YPL078C, strain atp4, stronger effect = lower value 0.994 | locus YPL106C, strain sse1, stronger effect = lower value 1.02 | locus YPL240C, strain hsp82, stronger effect = lower value 0.988 | locus YPL241C, strain CIN2, stronger effect = lower value 0.985 | locus YPL256C, strain CLN2, stronger effect = lower value 0.975 | locus YPR119W, strain clb2, stronger effect = lower value 0.981 | locus YPR141C, strain kar3, stronger effect = lower value 0.973 | locus YPR167C, strain met16, stronger effect = lower value 0.978
active: locus YDL192W, strain arf1, stronger effect = lower value 0.865 | locus YDR101C, strain arx1, stronger effect = lower value 0.873 | locus YDR137W, strain rgp1, stronger effect = lower value 0.681 | locus YDR195W, strain ref2 1.18 [resistant] | locus YDR502C, strain sam2, stronger effect = lower value 0.895 | locus YGL078C, strain dbp3, stronger effect = lower value 0.895 | locus YGL086W, strain mad1, stronger effect = lower value 0.897 | locus YKL009W, strain mrt4, stronger effect = lower value 0.779 | locus YKR001C, strain vps1, stronger effect = lower value 0.692 | locus YLR262C, strain YPT6 (second series), stronger effect = lower value 0.822 | locus YLR371W, strain rom2, stronger effect = lower value 0.766 | locus YLR418C, strain cdc73, stronger effect = lower value 0.686 | locus YMR307W, strain GAS1, stronger effect = lower value 0.538 | locus YNR052C, strain pop2, stronger effect = lower value 0.833 | locus YOL147C, strain pex11, stronger effect = lower value 0.926 | locus YOR184W, strain ser1, stronger effect = lower value 0.729 | locus YPR163C, strain tif3, stronger effect = lower value 0.909 | strain wtn01, stronger effect = lower value 0.895
0.406 (active) and 1.01 (inactive): locus YJL095W, strain BCK1, stronger effect = lower value
0.892 (active) and 0.981 (inactive): locus YHR030C, strain SLT2, stronger effect = lower value
